The source made the active and inactive calls. The calls were made as follows: active = hit-call score of the fitted dose curve at least 0.9, where 1 is the maximum; inactive = score below 0.9.

The term AC50 denotes the concentration giving half of the maximal activity seen.

Experiment [1] in a line: ATG_GLI_CIS: Attagene CIS-FACTORIAL HepG2 Assay for human Zinc Finger Protein GLI1 (AID 2282945). The conditions noted are these: HepG2, Attagene cis-factorial reporter mRNA, GLI element; actives raise or lower the signal. The essentials: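 HepG2 cells transiently transfected with cis-promoter multiplexed reporter units report endogenous transcription factor activity. After 24 h chemical exposure, reporter mRNA was quantified by RT-PCR, 6-FAM labelling, HpaI digestion and capillary electrophoresis, with bidirectional fitting against DMSO.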

Experiment [2] has as its target Bile acid receptor (Homo sapiens) (UniProt Q96RI1). Kind of experiment: ATG_IR1_CIS: Attagene CIS-FACTORIAL HepG2 Assay for human Nuclear Receptor Subfamily 1 Group H Member 4 (NR1H4), IR1 submotif (AID 2282946). As to conditions: IR1 reporter transcription, actives raise or lower the signal. The method in brief: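 Transient MRTU transfection, HepG2; 24 h dosing; RNA → RT-PCR → 6-FAM primer extension → HpaI digest → capillary electrophoresis fluorescence. Gain/loss of signal fitted relative to DMSO.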

Experiment [3] can be described thus: ATG_ISRE_CIS: Attagene CIS-FACTORIAL HepG2 Assay for human Interferon Regulatory Factor 1 (IRF1) binding to an Interferon-Stimulated Response Element (ISRE) (AID 2282948). The conditions noted are these: HepG2 ISRE cis-reporter (Attagene), mRNA transcription readout; actives raise or lower the signal. The essentials:
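Quantitation relies on labelled RT-PCR fragments separated by capillary electrophoresis. Human HepG2 cells bearing cis-promoter reporter constructs were treated 24 h; DMSO served as baseline for bidirectional fitting.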

A short description of experiment [4]: ATG_M_32_CIS: Attagene CIS-FACTORIAL HepG2 Assay for M32 Transcription Factor (Internal Marker) (AID 2282949).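 Also: background control marker of the multiplexed CIS panel rather than a real target.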 The conditions noted are these: HepG2 Attagene cis-factorial M32 reporter, mRNA; actives raise or lower the signal. The essentials: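 Following 24 h chemical exposure of HepG2 cells transiently expressing cis-promoter reporter constructs, reporter transcript levels were determined by RT-PCR with fluorescent labelling and capillary electrophoresis, then fitted bidirectionally against DMSO.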

Experiment [5] can be described thus: ATG_M_06_CIS: Attagene CIS-FACTORIAL HepG2 Assay for M06 Transcription Factor (Internal Marker) (AID 2282950). As to conditions: HepG2 Attagene CIS-FACTORIAL M06 internal marker reporter; actives raise or lower the signal. The method in brief: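 HepG2 liver cells, 24 h exposure. Reporter transcripts from transfected cis-element constructs quantified by RT-PCR/capillary electrophoresis fluorescence. Bidirectional curve fit against DMSO.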

Experiment [6] deals with Hypoxia-inducible factor 1-alpha (Homo sapiens) (UniProt Q16665). In words: ATG_HIF1a_CIS: Attagene CIS-FACTORIAL HepG2 Assay for human Hypoxia Inducible Factor 1 (HIF1A) (AID 2282951). As to conditions: HepG2 Attagene cis-factorial HIF1a reporter transcription; actives raise or lower the signal. The method in brief:
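Endogenous-TF cis reporter readout, human HepG2 cells, 24 h incubation; mRNA detected via RT-PCR and capillary electrophoresis fluorescence; DMSO-normalised bidirectional fitting.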

Experiment [7] addresses Hepatocyte nuclear factor 6 (Homo sapiens) (UniProt Q9UBC0). Kind of experiment: ATG_HNF6_CIS: Attagene CIS-FACTORIAL HepG2 Assay for human Hepatocyte Nuclear Factor 6 (HNF6) (AID 2282952). The conditions noted are these: HepG2 Attagene cis-factorial HNF6 reporter transcription; actives raise or lower the signal. The method in brief:
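Multiplexed mRNA reporter assay in transfected HepG2; 24 h dosing; RT-PCR plus capillary electrophoresis fluorescence; DMSO-referenced bidirectional curve fitting.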

Experiment [8] has as its target Heat shock factor protein 1 (Homo sapiens) (UniProt Q00613). In words: ATG_HSE_CIS: Attagene CIS-FACTORIAL HepG2 Assay for human Heat Shock Transcription Factor 1 (HSE) (AID 2282953). The conditions noted are these: HepG2 HSE cis-reporter, Attagene RNA transcription; actives raise or lower the signal. The method in brief:
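Endogenous transcription factor activity captured via cis-promoter reporter units transfected into HepG2; treatment lasted 24 h. Fluorescence intensity of reporter fragments analysed with bidirectional curve fitting, DMSO baseline.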

A short description of experiment [9]: ATG_MRE_CIS: Attagene CIS-FACTORIAL HepG2 Assay for human Metal Responsive Element (MRE) (AID 2282954). The conditions noted are these: HepG2 MRE cis-reporter transcription, Attagene multiplex; actives raise or lower the signal. The essentials: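 HepG2 cells transiently transfected with multiple cis-element reporter units measure endogenous MTF1-driven transcription. After 24 h compound exposure, reporter mRNA is quantified by RT-PCR with 6-FAM labelling, HpaI digestion and capillary electrophoresis; bidirectional fits versus DMSO.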

Chain of Hypoxia-inducible factor 1-alpha (Homo sapiens) (Q16665 whole entry, looked up): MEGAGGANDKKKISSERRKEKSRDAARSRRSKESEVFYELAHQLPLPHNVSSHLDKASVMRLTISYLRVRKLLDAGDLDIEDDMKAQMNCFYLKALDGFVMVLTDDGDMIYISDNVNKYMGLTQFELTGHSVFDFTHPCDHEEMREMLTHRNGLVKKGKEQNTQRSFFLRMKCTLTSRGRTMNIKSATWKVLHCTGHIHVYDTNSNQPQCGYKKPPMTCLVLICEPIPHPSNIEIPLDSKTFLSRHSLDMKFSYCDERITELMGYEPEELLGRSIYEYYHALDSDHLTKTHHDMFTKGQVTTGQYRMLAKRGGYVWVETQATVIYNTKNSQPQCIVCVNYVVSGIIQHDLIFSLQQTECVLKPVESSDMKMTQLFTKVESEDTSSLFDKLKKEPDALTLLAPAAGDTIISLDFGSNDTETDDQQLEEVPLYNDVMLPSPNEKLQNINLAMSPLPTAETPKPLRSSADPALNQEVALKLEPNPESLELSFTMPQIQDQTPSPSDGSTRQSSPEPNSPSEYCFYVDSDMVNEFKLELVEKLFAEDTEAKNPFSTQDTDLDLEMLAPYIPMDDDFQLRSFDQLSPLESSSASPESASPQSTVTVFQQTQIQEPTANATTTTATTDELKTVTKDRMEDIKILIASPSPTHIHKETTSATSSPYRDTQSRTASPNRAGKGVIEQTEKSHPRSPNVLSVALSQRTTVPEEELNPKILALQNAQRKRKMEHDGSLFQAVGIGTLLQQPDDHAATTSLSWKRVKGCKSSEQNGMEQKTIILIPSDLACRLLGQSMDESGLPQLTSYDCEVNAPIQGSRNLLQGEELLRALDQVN
Chain of Bile acid receptor (Homo sapiens) (Q96RI1 whole entry, looked up): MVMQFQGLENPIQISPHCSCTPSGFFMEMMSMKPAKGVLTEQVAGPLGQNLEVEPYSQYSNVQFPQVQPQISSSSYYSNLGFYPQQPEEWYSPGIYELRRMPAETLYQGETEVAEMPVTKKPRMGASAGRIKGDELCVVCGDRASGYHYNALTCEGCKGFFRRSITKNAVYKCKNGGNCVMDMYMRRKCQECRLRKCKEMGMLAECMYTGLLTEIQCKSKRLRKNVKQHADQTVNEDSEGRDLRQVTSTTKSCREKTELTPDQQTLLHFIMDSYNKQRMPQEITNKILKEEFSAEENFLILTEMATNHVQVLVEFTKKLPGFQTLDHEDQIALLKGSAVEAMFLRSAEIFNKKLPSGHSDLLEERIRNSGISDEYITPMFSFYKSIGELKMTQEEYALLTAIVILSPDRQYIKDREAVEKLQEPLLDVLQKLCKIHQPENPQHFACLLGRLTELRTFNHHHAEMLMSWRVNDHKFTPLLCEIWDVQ
Chain of Heat shock factor protein 1 (Homo sapiens) (Q00613 whole entry, looked up, the tested form may be a part): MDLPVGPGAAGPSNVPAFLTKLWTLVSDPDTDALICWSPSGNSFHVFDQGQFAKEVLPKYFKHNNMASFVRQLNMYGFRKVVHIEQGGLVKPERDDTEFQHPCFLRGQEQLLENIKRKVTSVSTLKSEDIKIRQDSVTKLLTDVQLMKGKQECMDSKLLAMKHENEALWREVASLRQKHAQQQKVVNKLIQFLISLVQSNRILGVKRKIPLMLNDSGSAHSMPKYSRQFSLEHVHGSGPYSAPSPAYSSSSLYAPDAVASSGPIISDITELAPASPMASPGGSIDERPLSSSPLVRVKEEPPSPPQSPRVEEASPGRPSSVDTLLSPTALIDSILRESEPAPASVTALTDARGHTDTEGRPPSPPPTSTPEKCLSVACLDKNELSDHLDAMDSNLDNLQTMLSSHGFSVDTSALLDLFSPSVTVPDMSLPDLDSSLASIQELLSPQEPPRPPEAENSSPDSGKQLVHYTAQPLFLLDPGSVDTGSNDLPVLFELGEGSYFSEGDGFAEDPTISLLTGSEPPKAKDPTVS
Chain of Hepatocyte nuclear factor 6 (Homo sapiens) (Q9UBC0 whole entry, looked up): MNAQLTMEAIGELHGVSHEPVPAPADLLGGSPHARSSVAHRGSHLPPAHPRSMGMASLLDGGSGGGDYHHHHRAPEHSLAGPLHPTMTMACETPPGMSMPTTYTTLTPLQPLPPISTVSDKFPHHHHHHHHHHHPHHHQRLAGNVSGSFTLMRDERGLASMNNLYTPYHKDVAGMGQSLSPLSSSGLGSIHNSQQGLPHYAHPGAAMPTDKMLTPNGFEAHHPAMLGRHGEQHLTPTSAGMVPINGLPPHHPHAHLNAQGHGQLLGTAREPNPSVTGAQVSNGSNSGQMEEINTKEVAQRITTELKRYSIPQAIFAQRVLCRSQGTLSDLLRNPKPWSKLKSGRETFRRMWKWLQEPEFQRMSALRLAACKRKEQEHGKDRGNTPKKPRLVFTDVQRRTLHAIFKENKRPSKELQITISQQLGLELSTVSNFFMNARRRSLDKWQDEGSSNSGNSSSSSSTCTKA

For the compound `OCCC(O)CO` (configuration not stated), the compound was classed as inactive in experiment [1], in experiment [2], in experiment [3], in experiment [4], in [5] and in experiment [6]. Further, the outcome in experiment [7], in experiment [8] and in [9] was inactive.

On to `O=C(Cl)C(F)(F)C(F)(F)C(F)(F)C(F)(F)C(F)(F)C(F)(F)C(F)(F)F`, for which the result in experiment [1], in experiment [2], in experiment [3], in experiment [4], in [5] and in experiment [7] was inactive. The compound was classed as inactive in experiment [8] and in experiment [9].

As to `Cc1cc(=O)[nH]c(C(C)C)n1`, the outcome in experiment [1], in [2], in [3], in experiment [4], in experiment [5] and in [6] was inactive. Moreover, the call in [7], in [8] and in [9] was inactive.

As for `O=C(O)CCC(F)(F)C(F)(F)C(F)(F)F`, the result in experiment [1], in experiment [2], in experiment [3], in experiment [4], in experiment [5] and in experiment [6] was inactive. In addition, the compound was classed as inactive in experiment [7], in [8] and in experiment [9].

For `NC(=O)C(F)(F)C(F)(F)C(F)(F)C(F)F`, the compound was classed as inactive in [1], in [2], in experiment [3], in [4], in experiment [5] and in experiment [7]. The result in [8] and in experiment [9] was inactive.

Consider `CCCCCCCCCCCCCC[P+](CCCC)(CCCC)CCCC`, for which the result in [1], in [2], in [3], in experiment [4], in experiment [5] and in [6] was inactive. In addition, the result in experiment [7] was inactive. The AC50 in [8] is 0.82 µM (active); in [9], 0.871 µM (active).

Turning to `Cc1ccc(S(=O)(=O)C(I)I)cc1`, the concentration at half-maximal activity (AC50) is 6.16 µM (active) in experiment [1]; 42.7 µM (active) in experiment [2]; 4.8 µM (active) in experiment [3]; 33.4 µM (active) in [7]; 10.4 µM (active) in [8]; 8.81 µM (active) in experiment [9]. For the same compound, the result in experiment [4], in experiment [5] and in experiment [6] was inactive.

As to `CCc1cc(Cc2cc(CC)c(N)c(CC)c2)cc(CC)c1N`, the AC50 was 60.5 µM (active) in experiment [1], 56.6 µM (active) in [7], 60 µM (active) in [8] and 26.1 µM (active) in experiment [9]. Moreover, the compound was classed as inactive in experiment [2], in experiment [3], in experiment [4], in experiment [5] and in experiment [6].

On to `O=C(F)C1(F)C(F)(F)C(F)(F)C(F)(F)C(F)(F)C1(F)F`, for which the outcome in experiment [1], in [2], in experiment [3], in experiment [4], in experiment [5] and in [7] was inactive. In addition, the call in [9] was inactive.

As for `NS(=O)(=O)C(F)(F)C(F)(F)C(F)(F)C(F)(F)C(F)(F)C(F)(F)F`, the outcome in experiment [1], in experiment [2], in experiment [3], in [4], in experiment [5] and in [6] was inactive. The result in experiment [7] and in experiment [8] was inactive. In addition, in experiment [9], the concentration at half-maximal activity (AC50) is 59 µM (active).

In the case of `NC(=O)C(F)(F)C(F)(F)C(F)(F)C(F)(F)C(F)(F)C(F)(F)C(F)(F)F`, the call in experiment [1], in experiment [2], in experiment [3], in [4], in experiment [5] and in experiment [6] was inactive. Besides, the compound was called inactive in experiment [7] and in experiment [9].

For the compound `CC(C)(C)C(=O)C1C(=O)c2ccccc2C1=O`, the compound was called inactive in experiment [1], in experiment [2], in [3], in [4], in experiment [5] and in experiment [7]. For the same compound, the outcome in experiment [8] and in experiment [9] was inactive. Also, the AC50 in [6] was 158 µM (active).

With `OCC(F)(F)C(F)(F)C(F)(F)C(F)(F)C(F)(F)C(F)(F)C(F)(F)C(F)(F)CO`, the compound was classed as inactive in experiment [1], in experiment [2], in experiment [3], in experiment [4], in experiment [5] and in experiment [6]. Further, the compound was called inactive in experiment [7], in experiment [8] and in [9].

For `Cc1ccc(O)c(-n2nc3ccccc3n2)c1`, the compound was called inactive in [1], in experiment [2], in [3], in experiment [4], in [5] and in experiment [7]. The compound was called inactive in experiment [9].

Take `CCCCCC/C=C/CCCCCCCC(=O)O`: the outcome in experiment [1], in experiment [2], in experiment [3], in experiment [4], in experiment [5] and in experiment [6] was inactive. The result in experiment [7], in experiment [8] and in experiment [9] was inactive.

`C=C(C)CCCC`: the call in experiment [1], in [2], in experiment [3], in experiment [4], in experiment [5] and in experiment [6] was inactive. In addition, the compound was classed as inactive in experiment [7], in experiment [8] and in [9].

For `CCCCCCCC/C=C\CCCCCCCC(=O)OCC(O)CO` (configuration not stated), the compound was called inactive in experiment [1], in [2], in experiment [3], in experiment [4], in [5] and in experiment [7]. In experiment [9], the outcome was inactive. For the same compound, the half-maximal activity concentration (AC50) in [6] is 100 µM (active).

`O=C(O)CCC(F)(F)C(F)(F)C(F)(F)C(F)(F)C(F)(F)C(F)(F)C(F)(F)F`: the compound was called inactive in [1], in [2], in experiment [4], in [5], in experiment [6] and in experiment [7]. Moreover, the compound was called inactive in [9]. The AC50 in [3] is 150 µM (active).

`CCN(CCO)S(=O)(=O)C(F)(F)C(F)(F)C(F)(F)C(F)(F)C(F)(F)C(F)(F)C(F)(F)C(F)(F)F`: the outcome in experiment [1], in experiment [2], in experiment [3], in [4], in experiment [5] and in [6] was inactive. For the same compound, the result in [7], in experiment [8] and in [9] was inactive.

In the case of `O=C(O)C(F)(F)C(F)(F)C(F)(F)C(F)(F)C(F)(F)C(F)(F)C(F)F`, the compound was classed as inactive in [1], in [2], in experiment [3], in experiment [4], in [5] and in experiment [6]. The result in [7], in [8] and in experiment [9] was inactive.

`CC(=O)C=O`: the compound was classed as inactive in [1], in experiment [2], in [3], in experiment [4], in experiment [5] and in experiment [7]. Further, the result in [8] and in [9] was inactive.

`CSc1ccc(Cl)cc1`: the compound was called inactive in [1], in [2], in experiment [3], in experiment [4], in [5] and in experiment [6]. For the same compound, the call in experiment [7], in [8] and in experiment [9] was inactive.

Consider `CCOC(C=C(C)CCC=C(C)C)OCC`, for which the outcome in [1], in experiment [2], in experiment [3], in experiment [4], in experiment [5] and in experiment [7] was inactive. The outcome in experiment [8] and in [9] was inactive.

`CC(=O)CCC(C)C`: the call in experiment [1], in [2], in experiment [3], in [4], in [5] and in experiment [7] was inactive. The compound was called inactive in experiment [8] and in experiment [9].

In the case of `CCC(Cc1c(I)cc(I)c(N)c1I)C(=O)O` (configuration not stated), the outcome in experiment [1], in [2], in experiment [4], in experiment [5], in experiment [6] and in experiment [7] was inactive. Besides, the compound was called inactive in experiment [8] and in experiment [9]. Moreover, the AC50 in [3] was 88.5 µM (active).

Consider `C[Si](C)O[Si](C)C`, for which the compound was classed as inactive in experiment [1], in experiment [2], in experiment [3], in experiment [4], in experiment [5] and in [6]. Moreover, the result in [7], in experiment [8] and in [9] was inactive.

Consider `OCCCC(F)(F)C(F)(F)C(F)(F)C(F)(F)C(F)(F)C(F)(F)C(F)(F)C(F)(F)F`, for which the outcome in experiment [1], in [2], in experiment [4], in experiment [5], in experiment [6] and in experiment [7] was inactive. Further, the call in experiment [9] was inactive. For the same compound, in [3], the AC50 was 50 µM (active).

As to `O=C1c2ccccc2C(=O)c2c(Cl)cccc21`, the outcome in experiment [1], in experiment [2], in [3], in experiment [4], in [5] and in experiment [7] was inactive. In addition, the outcome in experiment [8] and in [9] was inactive.

As to `Cc1ccc(O)cn1`, the outcome in experiment [1], in experiment [2], in [3], in [4], in experiment [5] and in experiment [6] was inactive. The compound was classed as inactive in experiment [7], in [8] and in experiment [9].
